Results from PubChem BioAssay (Tox21).
Results filed as inconclusive are left out. Active and inactive are the calls of the source. Calls come from the whole dose curve; as a rule, active = well fitted curve in the direction sought with a large enough effect in the repeat runs; inconclusive = weak or mixed curves; inactive = no such curve, though single readings can be large; an effect the other way counts as inactive or inconclusive.

How the values were obtained:
[1] = qHTS RealTime-Glo MT Cell Viability Assay in HepG2 cells - 40 hour (AID 1224870); note: nearly all actives have a fitted effect of over 50% in size
How it was run: (§1)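 HepG2 cells (600/well) mixed with RealTime-Glo MT reagent, settled 5 h at 37 C/5% CO2 before compound addition. Nonlytic NanoLuc luminescence from viable-cell prosubstrate reduction read repeatedly during 40 h treatment at 37 C.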

[2] = A CellTox Green Cytotoxicity Assay to monitor cytotoxicity in HEK293 cells - 40 hour (AID 1224871); note: nearly all actives have a fitted effect of over 45% in size
How it was run: (§2)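 Read-out: fluorescence of a cell-impermeant cyanine dye staining DNA of dead cells, proportional to cytotoxicity. HEK293, 600 cells/well with reagent, compound (23 nL DMSO) added after 5 h; reads at 0, 8, 16, 24, 32, 40 h.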

[3] = qHTS RealTime-Glo MT Cell Viability Assay in HEK293 cells - 16 hour (AID 1224872); note: top concentration of the series differs between compounds; nearly all actives have a fitted effect of over 50% in size
How it was run: (§3)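 Viability tracked continuously by luminescence as live cells reduce a prosubstrate for NanoLuc; HEK293 cells preincubated 5 h, compound-treated at 37 C, and read at 0, 8, 16, 24, 32 and 40 h.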

[4] = qHTS RealTime-Glo MT Cell Viability Assay in HepG2 cells - 8 hour (AID 1224873); note: nearly all actives have a fitted effect of over 55% in size
How it was run: as §1

[5] = qHTS RealTime-Glo MT Cell Viability Assay in HEK293 cells - 40 hour (AID 1224874); details: RealTime-Glo luminescence; max response: active compounds read low; note: nearly all actives have a fitted effect of over 50% in size
How it was run: (§4)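 Luminescence readout at each listed time point; HEK293, 600 cells/well, RealTime-Glo MT reagent added with cells; compounds pinned (23 nL in DMSO) after 5 h at 37 C; continuous culture at 37 C.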

[6] = A CellTox Green Cytotoxicity Assay to monitor cytotoxicity in HEK293 cells - 24 hour (AID 1224875); note: series mostly up to about 77 µM; nearly all actives have a fitted effect of over 45% in size
How it was run: as §2

[7] = A CellTox Green Cytotoxicity Assay to monitor cytotoxicity in HepG2 cells - 16 hour (AID 1224876); note: nearly all actives have a fitted effect of over 45% in size
How it was run: (§5)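 HepG2, 600 cells/well premixed w/ CellTox Green; 5 h settle, 37 C/5% CO2; pintool cpd add (DMSO); 37 C, 40 h; fluorescence read at 0, 8, 16, 24, 32, 40 h.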

[8] = qHTS RealTime-Glo MT Cell Viability Assay in HepG2 cells - 32 hour (AID 1224877); note: nearly all actives have a fitted effect of over 55% in size
How it was run: (§6)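 Viability was tracked continuously by NanoLuc luminescence from prosubstrate reduced by living HepG2 cells, at successive time points over 40 h of compound exposure. Cells with reagent were preincubated 5 h at 37 °C before compound addition.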

[9] = A CellTox Green Cytotoxicity Assay to monitor cytotoxicity in HepG2 cells - 40 hour (AID 1224879); note: nearly all actives have a fitted effect of over 40% in size
How it was run: as §5

[10] = qHTS RealTime-Glo MT Cell Viability Assay in HEK293 cells - 0 hour (AID 1224880); note: top concentration of the series differs between compounds; nearly all actives have a fitted effect of over 45% in size
How it was run: as §4

[11] = A CellTox Green Cytotoxicity Assay to monitor cytotoxicity in HEK293 cells - 32 hour (AID 1224881); note: nearly all actives have a fitted effect of over 40% in size
How it was run: as §2

[12] = A CellTox Green Cytotoxicity Assay to monitor cytotoxicity in HepG2 cells - 0 hour (AID 1224882); note: nearly all actives have a fitted effect of over 35% in size
How it was run: as §5

[13] = A CellTox Green Cytotoxicity Assay to monitor cytotoxicity in HepG2 cells - 32 hour (AID 1224883); note: nearly all actives have a fitted effect of over 50% in size
How it was run: as §5

[14] = qHTS RealTime-Glo MT Cell Viability Assay in HEK293 cells - 24 hour (AID 1224886)
How it was run: as §3

[15] = qHTS RealTime-Glo MT Cell Viability Assay in HEK293 cells - 8 hour (AID 1224887)
How it was run: as §4

[16] = A CellTox Green Cytotoxicity Assay to monitor cytotoxicity in HEK293 cells - 16 hour (AID 1224888); note: nearly all actives have a fitted effect of over 35% in size
How it was run: as §2

[17] = qHTS RealTime-Glo MT Cell Viability Assay in HepG2 cells - 0 hour (AID 1224889); note: nearly all actives have a fitted effect of over 50% in size
How it was run: as §6

[18] = A CellTox Green Cytotoxicity Assay to monitor cytotoxicity in HEK293 cells - 8 hour (AID 1224884); note: nearly all actives have a fitted effect of over 35% in size
How it was run: as §2

[19] = qHTS RealTime-Glo MT Cell Viability Assay in HepG2 cells - 16 hour (AID 1224885); note: nearly all actives have a fitted effect of over 50% in size
How it was run: as §6

[20] = A CellTox Green Cytotoxicity Assay to monitor cytotoxicity in HepG2 cells - 24 hour (AID 1224878); note: nearly all actives have a fitted effect of over 45% in size
How it was run: as §5
% is set by controls: 0 for no effect and ±100 for the full control effect.

CNc1ccccc1
inactive: Potency [1] | Potency [2] | Potency [3] | outcome [4] | max response [5] 4.77% | Potency [6] | Potency [7] | Potency [8] | Potency [9] | Potency [10] | Potency [11] | Potency [12] | Potency [13] | Potency [14] | Potency [15] | Potency [16] | Potency [17]

Cc1ccccc1CCO
inactive: Potency [1] | Potency [2] | Potency [3] | outcome [4] | max response [5] 5.71% | Potency [6] | Potency [7] | Potency [8] | Potency [9] | Potency [10] | Potency [11] | Potency [12] | Potency [13] | Potency [18] | outcome [19] | Potency [14] | Potency [15] | Potency [16] | Potency [17]

CCCCCCCCC(=O)OCC(C)OC(=O)CCCCCCCC (stereo not given)
inactive: Potency [1] | Potency [2] | Potency [3] | outcome [4] | max response [5] 0.14% | Potency [6] | Potency [7] | Potency [8] | Potency [20] | Potency [9] | Potency [10] | Potency [12] | Potency [13] | Potency [18] | outcome [19] | Potency [14] | Potency [15] | Potency [16] | Potency [17]

COC(=O)/C=C/C(C)=C\C=C\C(C)=C\C=C\C=C(C)\C=C\C=C(C)\C=C\C(=O)O
inactive: Potency [1] | Potency [2] | Potency [3] | outcome [4] | max response [5] 1.87% | Potency [6] | Potency [7] | Potency [8] | Potency [20] | Potency [9] | Potency [10] | Potency [12] | Potency [13] | outcome [19] | Potency [14] | Potency [15] | Potency [16] | Potency [17]

CCCc1ccc(OC)cc1
inactive: Potency [1] | Potency [2] | Potency [3] | outcome [4] | max response [5] 11.9% | Potency [6] | Potency [7] | Potency [8] | Potency [20] | Potency [10] | Potency [11] | Potency [12] | Potency [13] | Potency [18] | outcome [19] | Potency [14] | Potency [15] | Potency [16] | Potency [17]

O=C(Nc1ccccc1)c1cc([N+](=O)[O-])ccc1Cl
inactive: Potency [1] | Potency [2] | Potency [3] | outcome [4] | max response [5] -23.2% | Potency [6] | Potency [7] | Potency [8] | Potency [20] | Potency [10] | Potency [11] | Potency [12] | Potency [13] | Potency [18] | outcome [19] | Potency [14] | Potency [15] | Potency [16] | Potency [17]

C[C@@H](O)[C@H]1C(=O)N2C(C(=O)O)=C(S[C@@H]3CN[C@H](CNS(N)(=O)=O)C3)[C@H](C)[C@H]12
inactive: Potency [1] | Potency [2] | Potency [3] | outcome [4] | max response [5] 2.56% | Potency [6] | Potency [7] | Potency [8] | Potency [9] | Potency [10] | Potency [11] | Potency [12] | Potency [13] | Potency [18] | outcome [19] | Potency [14] | Potency [15] | Potency [16] | Potency [17]

O=C(O)c1ccc2cc(O)ccc2c1
inactive: Potency [1] | Potency [2] | Potency [3] | outcome [4] | max response [5] -17.3% | Potency [6] | Potency [7] | Potency [8] | Potency [9] | Potency [10] | Potency [11] | Potency [12] | Potency [13] | Potency [18] | outcome [19] | Potency [14] | Potency [15] | Potency [16] | Potency [17]

CO[C@@H]1[C@@H](O[C@@H]2O[C@H](C)[C@@H](O[C@H]3C[C@@](C)(O)[C@@H](O)[C@H](C)O3)[C@H](N(C)C)[C@H]2O)[C@@H](CC=O)C[C@@H](C)[C@@H](O[C@@H]2CC[C@H](N(C)C)[C@@H](C)O2)/C=C/C=C/C[C@@H](C)OC(=O)C[C@H]1OC(C)=O
inactive: Potency [1] | Potency [2] | Potency [3] | outcome [4] | max response [5] 1.04% | Potency [6] | Potency [7] | Potency [8] | Potency [9] | Potency [10] | Potency [12] | Potency [13] | Potency [18] | outcome [19] | Potency [14] | Potency [15] | Potency [16] | Potency [17]

Cc1c(Cl)cccc1[N+](=O)[O-]
inactive: Potency [1] | Potency [2] | Potency [3] | outcome [4] | max response [5] -7.04% | Potency [6] | Potency [8] | Potency [20] | Potency [9] | Potency [10] | Potency [11] | Potency [12] | Potency [13] | outcome [19] | Potency [14] | Potency [15] | Potency [16] | Potency [17]

CCOC(C)OCC
inactive: Potency [1] | Potency [2] | Potency [3] | outcome [4] | max response [5] -0.223% | Potency [6] | Potency [8] | Potency [9] | Potency [10] | Potency [11] | Potency [12] | Potency [13] | outcome [19] | Potency [14] | Potency [15] | Potency [17]

O=C(O)c1cccc(C(=O)O)c1C(=O)O
inactive: Potency [1] | Potency [2] | Potency [3] | max response [5] -17% | Potency [6] | Potency [7] | Potency [8] | Potency [20] | Potency [9] | Potency [10] | Potency [11] | Potency [12] | Potency [13] | Potency [18] | Potency [14] | Potency [15] | Potency [16] | Potency [17]

Cc1ccc2ccccc2c1[N+](=O)[O-]
inactive: Potency [1] | Potency [2] | Potency [3] | outcome [4] | max response [5] 5.94% | Potency [6] | Potency [8] | Potency [20] | Potency [9] | Potency [10] | Potency [11] | Potency [12] | Potency [13] | Potency [18] | outcome [19] | Potency [14] | Potency [15] | Potency [16] | Potency [17]

CCCCC(CC)COCCC#N (stereo not given)
inactive: Potency [1] | Potency [2] | Potency [3] | outcome [4] | max response [5] 12.6% | Potency [6] | Potency [8] | Potency [20] | Potency [9] | Potency [10] | Potency [11] | Potency [12] | Potency [13] | Potency [14] | Potency [15] | Potency [16] | Potency [17]
